Test results published in PubChem BioAssay (NCATS).
Inconclusive results are not listed. The source made the active and inactive calls. The call rests on the fitted dose curve; in most records, active means well fitted curve in the direction sought with a large enough effect; inconclusive means small, poorly fitted or top-dose-only effect, or another doubt; inactive means no such curve, though single readings can be large; an effect the other way counts as inactive or inconclusive.

How the values were obtained:
HEK293 = assay: Cytotoxic Profiling of Annotated Libraries Using Quantitative High-Throughput Screening (AID 1296008); settings: Five cell lines viability, CellTiter-Glo ATP luminescence, 48-72 h; max response: hits give low values; further: nearly all actives have a fitted effect of over 60% in size; further: potency means the concentration at half of the fitted maximal effect
Method in brief: (§1)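 Compounds were pin-transferred onto cells and incubated 48 or 72 hr at 37 degree Celsius, 95% humidity. CellTiter-Glo was added, plates sat 10 min at room temperature, then ATP-coupled luminescence was imaged as the viability read-out.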

HaCat [1] = assay: as above; settings: Five cell lines viability, CellTiter-Glo ATP luminescence, 48-72 h; max response: hits give low values
Method in brief: as §1

KB-3-1 = assay: as above; settings: Five cell lines viability, CellTiter-Glo ATP luminescence, 48-72 h; max response: hits give low values
Method in brief: as §1

Es-2 = assay: Primary qHTS to identify gynecologic anti-cancer compounds using libraries of approved drugs and bioactive compounds (AID 1345084); settings: Gynecologic cancer cell panel viability, ATPlite luminescence, 48 h; series mostly up to 57.5 µM; further: nearly all actives have a fitted effect of over 55% in size; further: potency means the concentration at half of the fitted maximal effect
Method in brief: (§2)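 48 h compound exposure at 37 C, 5% CO2; five-point qHTS. ATPlite luminescence readout of cell ATP.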

HeLa = assay: as above; settings: Gynecologic cancer cell panel viability, ATPlite luminescence, 48 h; series mostly up to 57.5 µM
Method in brief: as §2

JEG-3 = assay: as above; settings: Gynecologic cancer cell panel viability, ATPlite luminescence, 48 h; series mostly up to 57.5 µM
Method in brief: as §2

NIH3T3 [2] = assay: Cytotoxic Profiling of Annotated Libraries Using Quantitative High-Throughput Screening (AID 1296008); settings: Five cell lines viability, CellTiter-Glo ATP luminescence, 48-72 h; max response: hits give low values; further: nearly all actives have a fitted effect of over 60% in size; further: potency means the concentration at half of the fitted maximal effect
Method in brief: as §1

HACAT [3] = assay: qHTS assay to identify novel small-molecules to repurpose for Merkel cell carcinoma treatment (AID 1296009); settings: MCC and control cell lines, CellTiter-Glo viability, 72 h; series mostly up to 44.8 µM; further: nearly all actives have a fitted effect of over 60% in size
Method in brief: (§3)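 Viability readout: ATP luminescence (CellTiter-Glo) after 72 hr drug exposure at 37 degree celsius. Dose-response format was 8 points for NPC and 11 points for MIPE; data normalized to in-plate controls.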

HEK293T [4] = assay: as above; settings: MCC and control cell lines, CellTiter-Glo viability, 72 h; at 44.8 µM (top of the series) unless noted
Method in brief: as §3

C33A = assay: Primary qHTS to identify gynecologic anti-cancer compounds using libraries of approved drugs and bioactive compounds (AID 1345084); settings: Gynecologic cancer cell panel viability, ATPlite luminescence, 48 h; series mostly up to 57.5 µM; further: nearly all actives have a fitted effect of over 55% in size; further: potency means the concentration at half of the fitted maximal effect
Method in brief: as §2

CAOV3 = assay: as above; settings: Gynecologic cancer cell panel viability, ATPlite luminescence, 48 h; series mostly up to 57.5 µM
Method in brief: as §2

CASKI = assay: as above; settings: Gynecologic cancer cell panel viability, ATPlite luminescence, 48 h; series mostly up to 57.5 µM
Method in brief: as §2

Hek293T [5] = assay: as above; settings: Gynecologic cancer cell panel viability, ATPlite luminescence, 48 h, control line for the selectivity index; series mostly up to 57.5 µM
Method in brief: as §2

MCC-13 = assay: qHTS assay to identify novel small-molecules to repurpose for Merkel cell carcinoma treatment (AID 1296009); settings: MCC and control cell lines, CellTiter-Glo viability, 72 h; series mostly up to 46 µM; further: nearly all actives have a fitted effect of over 60% in size
Method in brief: as §3

MCC-26 = assay: as above; settings: MCC and control cell lines, CellTiter-Glo viability, 72 h; series mostly up to 46 µM
Method in brief: as §3

MKL-1 = assay: as above; settings: MCC and control cell lines, CellTiter-Glo viability, 72 h; series mostly up to 46 µM
Method in brief: as §3

MKL-2 = assay: as above; settings: MCC and control cell lines, CellTiter-Glo viability, 72 h; series mostly up to 46 µM
Method in brief: as §3

UISO = assay: as above; settings: MCC and control cell lines, CellTiter-Glo viability, 72 h; series mostly up to 46 µM
Method in brief: as §3

WaGa = assay: as above; settings: MCC and control cell lines, CellTiter-Glo viability, 72 h; series mostly up to 46 µM
Method in brief: as §3

NIH3T3 [6] = assay: as above; settings: MCC and control cell lines, CellTiter-Glo viability, 72 h; at 44.8 µM (top of the series) unless noted
Method in brief: as §3
On the % scale 0 is the no-effect control and ±100 the full control effect.

C=CC(=O)Nc1cccc(Nc2nc(Nc3ccc(N4CCN(C(C)=O)CC4)cc3OC)ncc2C(F)(F)F)c1
active: Potency (HEK293) 6510 nM | Potency (HaCat [1]) 2910 nM | Potency (KB-3-1) 11600 nM
inactive: Potency (Es-2)

COc1cccc(-c2cc(NCc3ccc4c(c3)OCO4)nc(N)n2)c1
inactive: max response (HaCat [1]) -46.3%
active: Potency (HEK293) 184 nM | Potency (KB-3-1) 231 nM | Potency (Es-2) 1410 nM | Potency (HeLa) 1000 nM | Potency (JEG-3) 1410 nM

Cc1ccccc1NC(=O)Nc1ccc(CC(=O)N(C)[C@@H](CC(C)C)C(=O)NCC[C@H](NC(=O)[C@@H]2CCCN2S(=O)(=O)c2cc(Cl)cc(Cl)c2)C(=O)O)cc1
inactive: outcome (HEK293) | outcome (HaCat [1]) | max response (NIH3T3 [2]) -5.85% | Potency (HACAT [3]) | outcome (HEK293T [4]) inactive [at 17.4 µM] | Potency (C33A) | Potency (CAOV3) | Potency (CASKI) | Potency (Es-2) | Potency (HeLa) | Potency (Hek293T [5]) | Potency (JEG-3)

CC(=O)N1CCN(C(=O)Cc2ccc(Nc3ncc(F)c(Nc4ccc(C(=O)Nc5ccccc5Cl)cc4)n3)cc2)CC1
inactive: Potency (JEG-3)
active: Potency (HEK293) 6510 nM | Potency (HaCat [1]) 4110 nM | Potency (KB-3-1) 5170 nM | Potency (CAOV3) 31600 nM | Potency (HeLa) 7940 nM

COc1ccc(-c2cnc(-c3cccc4c3-c3ccccc3C4=O)o2)cc1
inactive: max response (HaCat [1]) -2.01% | Potency (CAOV3)
active: Potency (HEK293) 112 nM | Potency (KB-3-1) 70.9 nM | Potency (Es-2) 158 nM | Potency (HeLa) 199 nM | Potency (JEG-3) 2000 nM

CCN(CC)c1ccc2c(O)c(C=Nc3ccc(CC(=O)O)c(-c4c5c(nc6ccccc46)CCC(C(=O)NN)C5)c3)c(=O)oc2c1 (configuration not stated)
active: Potency (HEK293) 11600 nM | Potency (KB-3-1) 5800 nM

N#CC(c1ccnc(OCc2ccc(CN3CCOCC3)cc2)n1)c1nc2ccccc2s1 (configuration not stated)
inactive: max response (HaCat [1]) 0.847% | max response (KB-3-1) -18.3% | Potency (Es-2) | Potency (HeLa)
active: Potency (HEK293) 5170 nM | Potency (JEG-3) 10000 nM

CCC(C(=O)O)c1ccc(N2Cc3ccccc3C2=O)cc1 (configuration not stated)
inactive: max response (HEK293) -2.44% | outcome (HaCat [1]) | max response (NIH3T3 [2]) 3.06% | Potency (HACAT [3]) | outcome (MCC-13) | outcome (MCC-26) | Potency (MKL-1) | Potency (MKL-2) | Potency (UISO) | Potency (WaGa) | Potency (C33A) | Potency (CAOV3) | Potency (CASKI) | Potency (Es-2) | Potency (HeLa) | Potency (Hek293T [5]) | Potency (JEG-3)

COc1ncc(Nc2ncc([C@H](C)N3CCN(S(C)(=O)=O)CC3)cc2-c2nc(C)nc(N)n2)cc1F
inactive: Potency (Es-2)
active: Potency (HEK293) 517 nM | Potency (HaCat [1]) 146 nM | Potency (KB-3-1) 6510 nM | Potency (CASKI) 1000 nM | Potency (Hek293T [5]) 794 nM

CO[C@H]1/C=C/C=C/C=C/C[C@H](OC(=O)[C@@H](C)NC(=O)C2CCCCC2)[C@H](C)[C@@H](O)/C(C)=C/CCc2cc(O)cc(c2)NC(=O)C1
inactive: Potency (CAOV3) | Potency (JEG-3)
active: Potency (HEK293) 343 nM | Potency (HaCat [1]) 1090 nM | Potency (KB-3-1) 544 nM | Potency (Es-2) 1780 nM | Potency (HeLa) 3550 nM | Potency (Hek293T [5]) 708 nM

O=C(O)c1c(O)c(-c2ccccc2)nc2ccccc12
inactive: max response (HEK293) -11.2% | outcome (HaCat [1]) | outcome (NIH3T3 [2]) | Potency (HACAT [3]) | outcome (MCC-13) | outcome (MCC-26) | Potency (MKL-1) | Potency (MKL-2) | outcome (NIH3T3 [6]) | Potency (UISO) | Potency (WaGa) | Potency (C33A) | Potency (CAOV3) | Potency (CASKI) | Potency (Es-2) | Potency (HeLa) | Potency (Hek293T [5]) | Potency (JEG-3)

CC(=O)SCC(=O)c1ccc(NS(=O)(=O)c2ccc(OCCCN(C)C)cc2)nc1
active: Potency (HEK293) 7310 nM | Potency (HaCat [1]) 14600 nM | Potency (KB-3-1) 8200 nM | Potency (Es-2) 14100 nM | Potency (HeLa) 10000 nM | Potency (JEG-3) 15800 nM
inactive: Potency (CAOV3)

CCN(Cc1cccnc1)C(=O)CN(c1ccc(OC)nc1)S(=O)(=O)c1ccccc1C
inactive: outcome (HEK293) | outcome (HaCat [1]) | outcome (NIH3T3 [2]) | Potency (HACAT [3]) | outcome (HEK293T [4]) | outcome (NIH3T3 [6]) | Potency (C33A) | Potency (CAOV3) | Potency (CASKI) | Potency (Es-2) | Potency (HeLa) | Potency (Hek293T [5]) | Potency (JEG-3)
